# Assay results published in the supplement of paper PMC10849652.
# Targets with a hit are over-represented here; the source holds about 7,900 in all. About 0.6% of all pairs of compound and target were hits. Values without a mark were called inactive.
# Legend:
# Assay in all cases: log2 fold change, soluble protein after heating vs DMSO (PISA); higher = thermal stabilisation; K562 cells, 10 uM, 30 min; active = over 0.2 and 3.5 SD of the protein, either way, in both replicates (recomputed)
# [1] = compound: CC[C@@H]1C(=O)N(C)c2cnc(Nc3ccc(C(=O)NC4CCN(C)CC4)cc3OC)nc2N1C1CCCC1
# Outline: (§1)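 Values are thermal stability changes relative to control samples and are taken from duplicates. They are stated as log2 fold changes. Before quantification by TMTpro 16plex LC-MS/MS with equalised channel sums, K562 cells at 2×10^6 cells/mL were treated with 10 μM compound for 30 min, heated in aliquots for 3 min across 48°C-58°C, pooled, extracted in PBS with 0.5% NP-40 at 4°C, and centrifuged at 21,000xg for 90 min to give the soluble supernatant.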
# [2] = compound: CC[C@@H]1C(=O)N(C)c2cnc(Nc3ccc(C(=O)N[C@H]4CC[C@H](N5CCN(CC6CC6)CC5)CC4)cc3OC)nc2N1C(C)C [volasertib]
# Outline: as §1
# [3] = compound: CC[C@H](C)N1C=C(C2=C(C=C(C=C21)C3=CN=C(C=C3)N4CCNCC4)C(=O)NCC5=C(C=C(NC5=O)C)C)C
# Outline: as §1
# [4] = compound: CC[C@H](C)[C@@H](C(=O)N[C@@H]([C@@H](C)O)C(=O)N[C@@H](CC(C)C)C(=O)[C@]1(CO1)C)NC(=O)[C@H]([C@@H](C)CC)N(C)C(=O)C [epoxomicin]
# Outline: as §1
# [5] = compound: CCn1c(C(=O)N(C2CC2)C2CC2)cc2c3c(ncn3C)c(Nc3cc(C)n(C)n3)nc21
# Outline: as §1
# [6] = compound: CCn1cc(-c2ccnc3[nH]c(-c4cccc(CN(C)C)c4)cc23)c(-c2ccc(NC(=O)N(C)C)cc2)n1
# Outline: as §1
# [7] = compound: CN(C)CC(=O)Nc1ccc2[nH]c(=O)c3ccccc3c2c1
# Outline: as §1
# [8] = compound: CN(CCOC1=CC=C(C=C1)C[C@H]2C(=O)NC(=O)S2)C3=CC=CC=N3 (racemic) [rosiglitazone]
# Outline: as §1
# [9] = compound: CN1C2=C(C3=C1C(=O)N(N=C3)CC4=CC(=CC=C4)N)SC(=C2)S(=O)C
# Outline: as §1
# [10] = compound: CN1CCC(CNc2ccc3ncc(-c4cccc(OC(F)(F)F)c4)n3n2)CC1
# Outline: as §1
# [11] = compound: CN1CCN(CCOc2cc(OC3CCOCC3)c3c(Nc4c(Cl)ccc5c4OCO5)ncnc3c2)CC1 [saracatinib]
# Outline: as §1
# [12] = compound: CN1CCN(c2nc(C3=C(c4c[nH]c5ccccc45)C(=O)NC3=O)c3ccccc3n2)CC1 [sotrastaurin]
# Outline: as §1
# [13] = compound: CN1CC[C@H](c2c(O)cc(O)c3c(=O)cc(-c4ccccc4Cl)oc23)[C@H](O)C1 [alvocidib]
# Outline: as §1
# [14] = compound: CN1CCc2c(c3ccccc3n2Cc2ccc(C(=O)NO)cc2)C1 [Tubastatin A]
# Outline: as §1
# [15] = compound: CNC(=O)C1=CC=CC=C1NC2=NC(=NC=C2Cl)NC3=C(C=C(C=C3)N4CCOCC4)OC
# Outline: as §1
# [16] = compound: CNC(=O)c1ccc(Nc2ncc(C(F)(F)F)c(NCc3nccnc3N(C)S(C)(=O)=O)n2)cc1 [defactinib]
# Outline: as §1
# [17] = compound: CNCc1ccc(-c2[nH]c3cc(F)cc4c3c2CCNC4=O)cc1 [rucaparib]
# Outline: as §1
# [18] = compound: CNc1nc(-c2ccc3c(N)n[nH]c3c2)cc(N2C[C@@H](C(=O)NC3CCCCC3)CC[C@H]2C)n1
# Outline: as §1
# [19] = compound: COC(=O)N[C@@H](C)CNc1nccc(-c2cn(C(C)C)nc2-c2cc(Cl)cc(NS(C)(=O)=O)c2F)n1 [encorafenib]
# Outline: as §1
# [20] = compound: COC(=O)[C@H](CCSC)NC(=O)C1=C(C=C(C=C1)NC[C@H](CS)N)C2=CC=CC=C2
# Outline: as §1
# Sequence of UniProt Q9BTT0 (Q9BTT0 whole entry, looked up): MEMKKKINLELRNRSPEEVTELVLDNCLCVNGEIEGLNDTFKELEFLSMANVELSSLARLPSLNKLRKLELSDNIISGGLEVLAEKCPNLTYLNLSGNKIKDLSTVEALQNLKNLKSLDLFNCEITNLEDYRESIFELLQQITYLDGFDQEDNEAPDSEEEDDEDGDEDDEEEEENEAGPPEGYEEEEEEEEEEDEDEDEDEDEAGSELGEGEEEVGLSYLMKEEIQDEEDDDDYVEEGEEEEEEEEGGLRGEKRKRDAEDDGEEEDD
# Sequence of UniProt O95782 (O95782 whole entry, looked up): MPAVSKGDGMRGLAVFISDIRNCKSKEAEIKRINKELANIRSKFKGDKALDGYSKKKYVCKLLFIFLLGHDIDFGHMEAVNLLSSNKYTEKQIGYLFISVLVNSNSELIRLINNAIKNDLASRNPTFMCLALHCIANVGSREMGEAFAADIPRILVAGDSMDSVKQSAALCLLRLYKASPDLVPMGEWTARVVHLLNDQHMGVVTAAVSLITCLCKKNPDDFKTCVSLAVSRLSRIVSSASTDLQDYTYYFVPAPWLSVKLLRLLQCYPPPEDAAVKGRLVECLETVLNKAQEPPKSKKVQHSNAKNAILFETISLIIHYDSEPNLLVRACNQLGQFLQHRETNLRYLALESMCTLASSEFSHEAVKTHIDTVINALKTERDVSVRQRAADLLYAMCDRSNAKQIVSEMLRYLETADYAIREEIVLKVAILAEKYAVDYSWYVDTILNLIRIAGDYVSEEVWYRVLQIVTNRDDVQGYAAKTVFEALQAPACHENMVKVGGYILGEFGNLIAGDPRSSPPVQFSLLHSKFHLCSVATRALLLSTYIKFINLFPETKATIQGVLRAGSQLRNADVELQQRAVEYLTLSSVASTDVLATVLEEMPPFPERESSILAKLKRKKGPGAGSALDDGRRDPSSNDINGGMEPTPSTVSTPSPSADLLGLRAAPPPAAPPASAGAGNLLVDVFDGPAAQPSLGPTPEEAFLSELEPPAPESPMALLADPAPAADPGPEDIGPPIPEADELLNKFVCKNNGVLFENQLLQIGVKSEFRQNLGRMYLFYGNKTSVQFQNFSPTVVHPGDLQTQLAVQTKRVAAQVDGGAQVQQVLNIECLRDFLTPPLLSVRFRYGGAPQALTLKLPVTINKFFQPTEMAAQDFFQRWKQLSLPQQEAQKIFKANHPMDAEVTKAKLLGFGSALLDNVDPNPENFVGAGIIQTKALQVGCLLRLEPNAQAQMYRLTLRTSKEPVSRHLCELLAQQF
# Sequence of UniProt Q9UI12 (Q9UI12 whole entry, looked up): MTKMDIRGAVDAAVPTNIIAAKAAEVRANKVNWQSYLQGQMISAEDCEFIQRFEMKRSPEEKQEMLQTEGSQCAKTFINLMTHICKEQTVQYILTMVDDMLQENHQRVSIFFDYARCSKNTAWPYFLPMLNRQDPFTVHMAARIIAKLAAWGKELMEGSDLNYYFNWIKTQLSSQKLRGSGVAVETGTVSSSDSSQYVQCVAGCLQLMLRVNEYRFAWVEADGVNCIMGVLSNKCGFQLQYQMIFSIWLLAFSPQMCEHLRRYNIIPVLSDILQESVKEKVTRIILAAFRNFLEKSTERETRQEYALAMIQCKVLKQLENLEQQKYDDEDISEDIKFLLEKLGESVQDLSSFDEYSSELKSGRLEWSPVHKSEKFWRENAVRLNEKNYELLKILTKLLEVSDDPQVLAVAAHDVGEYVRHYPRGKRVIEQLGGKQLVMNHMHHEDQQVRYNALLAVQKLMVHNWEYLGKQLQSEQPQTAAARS
# Sequence of UniProt Q8NHH9 (Q8NHH9 whole entry, looked up): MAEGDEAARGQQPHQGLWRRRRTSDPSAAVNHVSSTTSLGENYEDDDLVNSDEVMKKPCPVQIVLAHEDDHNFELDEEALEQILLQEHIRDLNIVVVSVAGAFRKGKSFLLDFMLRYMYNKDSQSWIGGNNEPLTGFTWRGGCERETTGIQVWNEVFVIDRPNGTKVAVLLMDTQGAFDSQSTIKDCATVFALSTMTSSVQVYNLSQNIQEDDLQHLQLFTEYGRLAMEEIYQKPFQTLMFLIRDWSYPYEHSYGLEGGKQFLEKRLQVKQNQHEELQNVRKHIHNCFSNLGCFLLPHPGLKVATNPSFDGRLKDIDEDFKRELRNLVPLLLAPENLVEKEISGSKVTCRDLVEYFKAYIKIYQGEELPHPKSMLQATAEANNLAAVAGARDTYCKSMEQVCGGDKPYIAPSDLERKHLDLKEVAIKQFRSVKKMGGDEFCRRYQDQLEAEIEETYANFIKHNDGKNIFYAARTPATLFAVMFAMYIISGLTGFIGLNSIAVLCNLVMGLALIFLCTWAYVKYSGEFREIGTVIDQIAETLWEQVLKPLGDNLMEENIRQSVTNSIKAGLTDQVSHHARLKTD
# Sequence of UniProt Q6QNY0 (Q6QNY0 whole entry, looked up): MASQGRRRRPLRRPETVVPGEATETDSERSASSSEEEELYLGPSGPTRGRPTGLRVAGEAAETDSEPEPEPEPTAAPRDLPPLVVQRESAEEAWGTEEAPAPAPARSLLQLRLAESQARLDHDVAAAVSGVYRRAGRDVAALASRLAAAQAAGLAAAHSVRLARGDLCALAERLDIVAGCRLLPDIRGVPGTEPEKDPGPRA
# Sequence of UniProt Q9BX63 (Q9BX63 whole entry, looked up): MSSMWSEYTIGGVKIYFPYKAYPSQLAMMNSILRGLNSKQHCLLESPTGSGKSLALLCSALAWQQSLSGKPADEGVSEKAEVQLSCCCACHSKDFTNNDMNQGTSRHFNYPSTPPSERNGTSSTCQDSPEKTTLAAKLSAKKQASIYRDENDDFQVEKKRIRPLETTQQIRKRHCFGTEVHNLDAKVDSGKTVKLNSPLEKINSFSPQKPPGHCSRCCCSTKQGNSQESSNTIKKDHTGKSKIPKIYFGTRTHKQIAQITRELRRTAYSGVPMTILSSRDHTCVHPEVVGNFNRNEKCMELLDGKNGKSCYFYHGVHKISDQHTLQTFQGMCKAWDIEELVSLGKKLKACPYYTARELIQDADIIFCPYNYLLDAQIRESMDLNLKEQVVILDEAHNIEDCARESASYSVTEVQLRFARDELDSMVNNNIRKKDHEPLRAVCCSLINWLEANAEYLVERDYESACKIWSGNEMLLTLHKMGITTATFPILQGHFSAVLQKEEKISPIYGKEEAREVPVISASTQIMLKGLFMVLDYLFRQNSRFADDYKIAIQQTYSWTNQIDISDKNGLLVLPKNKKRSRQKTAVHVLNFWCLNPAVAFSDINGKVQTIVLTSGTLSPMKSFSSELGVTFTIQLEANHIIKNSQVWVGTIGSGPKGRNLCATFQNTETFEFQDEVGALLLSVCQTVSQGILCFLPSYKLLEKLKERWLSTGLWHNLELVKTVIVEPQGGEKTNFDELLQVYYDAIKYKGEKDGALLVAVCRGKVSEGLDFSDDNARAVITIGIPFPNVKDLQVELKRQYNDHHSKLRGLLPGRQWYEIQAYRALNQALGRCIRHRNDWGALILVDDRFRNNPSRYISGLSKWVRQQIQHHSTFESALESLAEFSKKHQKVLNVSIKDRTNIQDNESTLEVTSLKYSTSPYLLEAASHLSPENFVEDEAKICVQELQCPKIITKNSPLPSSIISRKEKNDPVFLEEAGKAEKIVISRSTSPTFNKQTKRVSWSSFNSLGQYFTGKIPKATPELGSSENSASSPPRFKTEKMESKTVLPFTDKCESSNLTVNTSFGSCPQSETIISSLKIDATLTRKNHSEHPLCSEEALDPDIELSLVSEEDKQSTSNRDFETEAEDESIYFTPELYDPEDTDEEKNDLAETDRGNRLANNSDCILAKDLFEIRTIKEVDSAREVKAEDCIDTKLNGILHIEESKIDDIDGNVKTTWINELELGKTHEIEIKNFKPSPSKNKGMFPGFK
# Sequence of UniProt Q9NUQ2 (Q9NUQ2 whole entry, looked up): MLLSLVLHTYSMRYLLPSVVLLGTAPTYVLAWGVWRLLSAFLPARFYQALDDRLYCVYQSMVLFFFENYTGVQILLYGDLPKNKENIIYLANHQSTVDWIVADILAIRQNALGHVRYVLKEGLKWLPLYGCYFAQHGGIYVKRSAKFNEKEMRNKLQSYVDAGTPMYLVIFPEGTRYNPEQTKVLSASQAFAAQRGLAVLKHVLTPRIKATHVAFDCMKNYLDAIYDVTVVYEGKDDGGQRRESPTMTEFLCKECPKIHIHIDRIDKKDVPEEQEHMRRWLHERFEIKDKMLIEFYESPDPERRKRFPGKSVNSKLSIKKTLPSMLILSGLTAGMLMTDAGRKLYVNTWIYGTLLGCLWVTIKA
# Sequence of UniProt Q96CW1 (Q96CW1 whole entry, looked up): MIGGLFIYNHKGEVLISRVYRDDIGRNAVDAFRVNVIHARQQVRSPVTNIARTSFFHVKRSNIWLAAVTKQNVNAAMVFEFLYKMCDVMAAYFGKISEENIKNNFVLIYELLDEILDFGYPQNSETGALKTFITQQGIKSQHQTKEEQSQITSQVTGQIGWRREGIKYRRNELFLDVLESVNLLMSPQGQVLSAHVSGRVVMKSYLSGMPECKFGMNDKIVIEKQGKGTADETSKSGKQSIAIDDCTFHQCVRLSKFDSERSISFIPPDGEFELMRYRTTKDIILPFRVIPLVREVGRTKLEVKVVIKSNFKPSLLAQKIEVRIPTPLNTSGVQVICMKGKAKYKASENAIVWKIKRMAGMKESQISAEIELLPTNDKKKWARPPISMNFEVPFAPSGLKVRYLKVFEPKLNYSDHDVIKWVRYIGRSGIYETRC
# Sequence of UniProt P11766 (P11766 whole entry, looked up): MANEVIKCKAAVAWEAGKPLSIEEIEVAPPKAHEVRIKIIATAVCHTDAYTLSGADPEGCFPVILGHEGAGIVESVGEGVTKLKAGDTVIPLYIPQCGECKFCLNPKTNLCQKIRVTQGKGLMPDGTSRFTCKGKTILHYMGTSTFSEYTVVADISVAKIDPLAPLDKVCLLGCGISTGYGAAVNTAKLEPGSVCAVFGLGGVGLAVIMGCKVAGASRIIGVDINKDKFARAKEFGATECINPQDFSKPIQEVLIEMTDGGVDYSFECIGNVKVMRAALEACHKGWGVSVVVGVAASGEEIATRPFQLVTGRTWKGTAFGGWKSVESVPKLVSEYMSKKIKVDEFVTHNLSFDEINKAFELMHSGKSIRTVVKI
Target,log2 fold change [1],log2 fold change [2],log2 fold change [3],log2 fold change [4],log2 fold change [5],log2 fold change [6],log2 fold change [7],log2 fold change [8],log2 fold change [9],log2 fold change [10],log2 fold change [11],log2 fold change [12],log2 fold change [13],log2 fold change [14],log2 fold change [15],log2 fold change [16],log2 fold change [17],log2 fold change [18],log2 fold change [19],log2 fold change [20]
ACSL1 (UniProt P33121),-0.09,-0.183,0.012,0.018,0.05,-0.031,0,0.003,-0.064,-0.393 (active),0,0.029,-0.083,-0.075,-0.003,-0.025,-0.021,-0.025,0.031,0.042
ATL2 (UniProt Q8NHH9),0.031,0.037,0.066,0.092,-0.051,-0.127,0.028,0.017,-0.078,-0.032,-0.032,0.05,-0.05,0.047,0.005,0.008,0.019,0.035,0.005,0.008
ACAD9 (UniProt Q9H845),0.03,0.024,-0.039,0.015,0.006,0.014,0.022,-0.016,-0.032,-0.002,0.008,0.004,-0.012,-0.041,-0.001,-0.026,-0.038,-0.025,-0.004,-0.015
AGPS (UniProt O00116),-0.005,-0.021,0.002,0.031,0.018,-0.102,0.039,0.055,-0.09,-0.212 (active),-0.01,0.018,-0.058,-0.011,0.032,-0.039,-0.017,0.047,0.009,-0.042
ATP1A4 (UniProt Q13733),0.125,0.07,-0.025,0.081,-0.004,-0.056,-0.05,0.006,-0.057,0.26 (active),0.066,-0.088,0.015,-0.017,0.151,0.033,-0.076,-0.108,0.021,0.118
ADH5 (UniProt P11766),0.01,0.02,-0.024,-0.016,0.043,-0.001,-0.01,0.026,-0.052,-0.02,0.04,0.03,0.011,-0.025,-0.025,-0.014,-0.066,-0.025,-0.006,0.002
ANP32E (UniProt Q9BTT0),-0.132,-0.499 (active),0.04,0.054,-0.085,-0.128,-0.051,-0.025,-0.058,-0.147,0.006,-0.105,-0.109,0.052,0.041,-0.239,-0.108,-0.06,0.159,-0.022
AGPAT5 (UniProt Q9NUQ2),-0.169,-0.281 (active),-0.068,0.007,0.023,-0.13,0,0.01,-0.067,-0.25,0.016,0.08,-0.085,-0.075,-0.021,0.011,0.012,0.083,-0.011,-0.019
AP2B1 isoform 2 (UniProt P63010),0.065,-0.064,-0.001,-0.004,0.05,-0.021,-0.007,-0.018,-0.016,0.045,0.057,-0.003,0.017,0.001,0.022,0.005,0.043,-0.011,0.027,0.005
ATIC (UniProt P31939),-0.032,0.021,0.029,0.04,-0.011,-0.016,0.023,-0.012,-0.123,0.029,-0.013,-0.001,-0.064,0.008,0.087,-0.059,-0.05,0.044,-0.011,-0.028
BRIP1 (UniProt Q9BX63),-0.067,0.008,-0.004,-0.008,-0.16,-0.122,-0.068,0.044,0.041,-0.084,-0.034,-0.016,-0.067,-0.089,0.001,0.083,-0.068,-0.088,-0.003,0.018
AP2M1 (UniProt Q96CW1),0.072,-0.041,0,0.002,0.013,-0.006,-0.046,-0.018,0.023,0.006,0.032,0.008,0.017,0.002,0.005,0.016,0.026,0.001,0.008,-0.014
AP2A1 (UniProt O95782),0.076,-0.085,0.015,-0.011,0.022,-0.002,-0.041,-0.011,0.005,0,0.049,0.001,0.027,0.001,0.004,0.012,0.01,-0.047,0.032,-0.038
ATP6V1H (UniProt Q9UI12),-0.085,-0.093,0.069,0.098,0.041,-0.244 (active),0.012,0.048,-0.026,-0.069,-0.047,-0.015,-0.065,0.046,-0.016,-0.042,0.016,0.054,0.016,-0.043
BLOC1S3 (UniProt Q6QNY0),0.024,0.018,-0.04,-0.011,0.005,-0.017,0.058,0.048,-0.062,-0.01,0.049,0.034,0.015,-0.064,-0.05,-0.044,-0.047,-0.031,-0.035,0.028
ARGLU1 (UniProt Q9NWB6),0.094,-0.004,0.033,-0.106,0.024,0.138,0.003,0.012,0.068,0,0.016,0.091,0.014,0.003,-0.365,-0.04,-0.026,-0.028,-0.006,0.077
